PubChem BioAssay AID624481 (The Scripps Research Institute Molecular Screening Center, 2012)
Active and inactive are the calls of the source. Rule as the data show it: active = inhibition above about 50%; inactive = the rest.

molecular target: Prolyl endopeptidase-like (Mus musculus) (UniProt Q8C167); assay: purified PREPL inhibitors, PREPL inhibitor project, biochemical, gel-based competitive ABPP, fluorescence, HTS hits (AID 624481); conditions: at 20 µM, active compounds read high
Sequence (Q8C167 whole entry, looked up): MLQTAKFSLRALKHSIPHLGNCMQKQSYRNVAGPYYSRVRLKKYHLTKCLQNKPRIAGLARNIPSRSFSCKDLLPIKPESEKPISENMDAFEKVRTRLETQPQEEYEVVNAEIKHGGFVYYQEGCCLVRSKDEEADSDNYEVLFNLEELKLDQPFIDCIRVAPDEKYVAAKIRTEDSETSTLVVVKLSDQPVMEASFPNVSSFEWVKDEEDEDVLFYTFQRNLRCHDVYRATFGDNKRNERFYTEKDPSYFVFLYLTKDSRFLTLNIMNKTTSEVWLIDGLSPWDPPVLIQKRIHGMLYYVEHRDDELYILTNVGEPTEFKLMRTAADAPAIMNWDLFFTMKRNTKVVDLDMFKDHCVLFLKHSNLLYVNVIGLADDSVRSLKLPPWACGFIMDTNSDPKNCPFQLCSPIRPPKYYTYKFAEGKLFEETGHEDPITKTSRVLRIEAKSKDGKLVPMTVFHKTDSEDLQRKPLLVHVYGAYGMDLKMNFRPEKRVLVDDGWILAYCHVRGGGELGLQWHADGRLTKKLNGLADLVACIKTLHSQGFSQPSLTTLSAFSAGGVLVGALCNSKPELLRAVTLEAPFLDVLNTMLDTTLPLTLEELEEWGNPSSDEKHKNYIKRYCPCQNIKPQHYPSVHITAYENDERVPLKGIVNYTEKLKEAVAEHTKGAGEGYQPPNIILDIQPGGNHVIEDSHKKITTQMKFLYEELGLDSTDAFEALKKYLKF

inhibition, active:
O=S(=O)(c1ccc(-c2csc(=Nc3ccccc3)n2CCCN2CCOCC2)cc1)N1CCOCC1 57%, COc1ccc(N2CCN(C(=O)c3cn(C4CCCC4)c(=O)c4c3c3ccccc3n4C)CC2)cc1 92%

inhibition, inactive:
Cc1ccc(C2=CC(c3ccc(N(C)C)cc3)n3nnnc3N2)cc1 (configuration not stated) -77%, Oc1ccc(Nc2nc(N3CCCC3)c3ccccc3n2)cc1 -60%, CCOc1ccc2[nH]c3c(N4CCc5ccccc5C4)ncnc3c2c1 1%, COc1ccc(C(CCNCc2ccc(N(C)C)cc2)c2ccccc2)cc1 (configuration not stated) -124%, CN(C)c1ccc(NC(=O)c2cccc(C(=O)Nc3ccc(N(C)C)cc3)n2)cc1 -170%, O=C(C1=C[C@@H](c2ccc(Br)cc2)C[C@@H](OCc2ccc(CO)cc2)O1)N1CCN(Cc2ccc3c(c2)OCO3)CC1 -105%, CC(C)C[C@@H]1CN=C(N)N1C[C@@H]1CCCN1C[C@@H](C(C)C)N1C[C@@H](Cc2ccccc2)N(CCCC2CCCC2)C1=N -52%, CC(C)[C@@H]1CN=C(N)N1C[C@@H]1CCCN1C[C@H](C)N1C[C@@H](Cc2ccccc2)N(CCc2ccc(Cl)c(Cl)c2)C1=N -62%, Cc1cccc(C2CC(c3ccc(Cl)cc3)Nc3nc(N)nn32)c1 (configuration not stated) -60%, CCc1ccc(OCC(=O)Nc2ccc(N3CCN(C(=O)c4ccccc4)CC3)cc2)cc1 -73%, Cc1ccsc1C=NN=C1C(=O)Nc2ccccc21 -90%, c1ccc(N2CCN(c3nc(-c4ccccn4)nc4ccccc34)CC2)cc1 -283%, Cc1ccccc1-c1ccc(Nc2ccc(N3CCOCC3)cc2)nn1 12%, COc1cc(NC(=O)CN2CCN(c3ccccc3F)CC2)c(C)cc1[N+](=O)[O-] -92%, CN(C)c1ccc(C(CNC(=O)c2ccccc2F)c2c[nH]c3ccccc23)cc1 (configuration not stated) -10%, Cc1cc2cc(CNC(=O)c3ccc(Br)o3)ccc2n1C 38%, O=C(Cc1ccc(Cl)cc1)Nc1ccc(N2CCN(C(=O)c3ccco3)CC2)cc1 -61%, CNC(=S)N1N=C(c2ccc(C)cc2)CC1c1ccc(N(C)C)cc1 (configuration not stated) -85%, NC(=O)[C@H]1CC2(CC(c3cccc(NC(=O)COc4ccc(Cl)cc4)c3)=NO2)CN1C(=O)Cc1ccc([N+](=O)[O-])cc1 (some centres not stated) -114%, O=C(c1cc([N+](=O)[O-])ccc1Cl)N1CCN(c2ccc([N+](=O)[O-])cc2)CC1 -51%, CCC(CO)[n+]1c(C)cc(/C=C2\Sc3ccccc3N2Cc2ccccc2)cc1C (configuration not stated) -20%, COc1ccc(C)cc1Nc1n[n+](-c2ccccc2)c(-c2ccc(N(C)C)cc2)s1 -72%, C#CCOCCOCCOCCNc1nc(N2CCN(C(=O)[C@H](Cc3cc4ccccc4[nH]3)n3cc([C@@H](N)C(C)CC)nn3)CC2)nc(N2CCN(C(=O)[C@H](Cc3cc4ccccc4[nH]3)n3cc([C@@H](N)Cc4ccc(O)cc4)nn3)CC2)n1 (some centres not stated) -104%, CC1CCCN(Cc2c(O)ccc3c(=O)c(-c4nc5ccccc5s4)c(N)oc23)C1 (configuration not stated) 3%, CC(=O)N1CCN(c2ccc(OC[C@H]3CO[C@](Cn4ccnc4)(c4ccc(Cl)cc4Cl)O3)cc2)CC1 -188%, Cc1ccc2nc(-c3ccccn3)c(NC3CCCC3)n2c1 -23%, Nc1[nH]n2c(=O)c3c(nc2c1N=Nc1ccccc1)CCCC3 1%, COc1ccc(C2CC(c3cccc(C)c3)n3nc(N)nc3N2)cc1 (configuration not stated) -50%, Nc1[nH]n2c(=O)c3c(nc2c1N=Nc1ccc(Cl)cc1)CCCC3 -12%, Oc1ccccc1-[n+]1c(-c2ccccc2)cc(-c2ccccc2)cc1-c1ccccc1 -30%, C#CCOCCOCCOCCNc1nc(N2CCN(C(=O)CCCCCCCCCCNC(=O)[C@H]([C@@H](C)CC)n3cc(CCCCCN)nn3)CC2)nc(N2CCN(C(=O)CCCCCCCCCCNC(=O)[C@H](CO)n3cc(CCCCCN)nn3)CC2)n1 -61%, Cc1ccc(S(=O)(=O)Nc2ccc3c(c2)CC(=O)N([C@H](C)CO)C[C@H](C)[C@H](CN(C)Cc2ccc4c(c2)OCO4)O3)cc1 9%, O=C(COc1ccccc1Cl)Nc1ccc(N2CCN(C(=O)c3ccccc3)CC2)cc1 -61%, COc1ccc(C(=O)c2coc3ccc(O)c(CN4CCCC4)c23)cc1 -31%, CN(C)S(=O)(=O)c1cccc(-c2csc(=Nc3ccccc3)n2CCCN2CCOCC2)c1 -41%
